DENV2 CPE: inhibitors of DENV2 cytopathic effect | DENV2-infected cells, cytopathic effect rescue, plate reader | CPE inhibition, % at 9.99 µM | 350,000 tested, 1.7% active; in the data active = CPE inhibition above about 20%, passing the limit was not always enough; tested in BHK-21 cells;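 note: 0% = median of neutral control wells and 100% = median of positive control wells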
ERp5 inh: ERp5 (human) disulfide isomerase inhibition. Q15084. ERp5 insulin aggregation, absorbance 650 nm, 90 min. inhibition, % at 9.99 µM. 350,000 tested, 0.05% active;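 active = mean replicate inhibition above about 25%, with every replicate also reaching it, limit read from the data, passing the limit was not always enough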
Rtt109 HAT inh: blocks Candida albicans Rtt109/Vps75 acetyltransferase activity; purified Rtt109/Vps75, ThioGlo CoA-SH fluorescence, 4 h; inhibition, % at 34.9 µM; 330,000 tested, 0.16% active;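 active = inhibition of at least 50% in every replicate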
PDI turbidity: blocks human protein disulfide isomerase activity; PDI insulin aggregation turbidity, A650, 90 min; inhibition, % at 10 µM; AID 588391; P07237; 350,000 tested, 0.052% active;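 active = mean inhibition across replicates of 30% or more, whatever share of single replicates reach that level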
SIRT5 inh: inhibitors of human sirtuin-5 desuccinylase | inhibition, % at 15 µM | Q9NXA8 | 330,000 tested, 1.1% active | Purified SirT5, succinyl-peptide AMC, trypsin-coupled fluorescence; in the data active = inhibition above about 15%
Target sequence (Q9NXA8 whole entry, looked up): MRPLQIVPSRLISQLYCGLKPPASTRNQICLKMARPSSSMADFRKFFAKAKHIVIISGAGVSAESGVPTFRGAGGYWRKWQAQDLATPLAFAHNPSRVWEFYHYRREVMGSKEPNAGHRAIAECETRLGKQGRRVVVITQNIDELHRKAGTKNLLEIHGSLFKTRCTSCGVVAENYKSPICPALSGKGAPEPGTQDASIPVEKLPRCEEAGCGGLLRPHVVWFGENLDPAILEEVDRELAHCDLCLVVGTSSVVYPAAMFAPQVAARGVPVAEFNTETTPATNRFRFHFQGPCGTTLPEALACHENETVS
Starred values were filed as active, the others as inactive; ? = inconclusive; . = no result shown; ! = not confirmed by another sample. Hits are enriched below; roughly 2.3% of the tested compounds scored in any of these assays.

SMILES	DENV2 CPE	ERp5 inh	Rtt109 HAT inh	PDI turbidity	SIRT5 inh
C[C@@H]1CCCCO[C@@H](CN(C)Cc2ccccc2)[C@@H](C)CN([C@H](C)CO)C(=O)c2cc(NC(=O)Nc3cccc4ccccc34)ccc2O1	21.0*!	-2.3	.	6.1	0.8
O=C(Nc1ccc(F)cc1)N1CCCCN2[C@H](CO)[C@@H](c3ccc(C4=CCCCC4)cc3)[C@H]2C1	28.8*	-0.9	.	.	1.8
C[C@@H]1CCCCO[C@@H](CN(C)Cc2ccc3c(c2)OCO3)[C@@H](C)CN([C@H](C)CO)C(=O)c2cc(NS(=O)(=O)c3cccs3)ccc2O1	-2.3	.	.	.	.
O=C(C[C@@H]1C=C[C@@H](NC(=O)c2ccccn2)[C@@H](CO)O1)NCc1cccc(F)c1	-4.4	-0.5	.	.	-0.1
CC(C)NC(=O)c1cc2c(=O)n3ccccc3nc2s1	-2.5	3.2	-9.9	-3.3	-46.4
CC(C)C#Cc1cnc2c(c1)C(=O)N([C@H](C)CO)C[C@@H](C)[C@H](CN(C)C(=O)Nc1cc(F)ccc1F)O2	-2.8	-4.7	.	.	-1.2
C[C@@H]1CN([C@H](C)CO)S(=O)(=O)c2ccc(Br)cc2O[C@@H]1CN(C)Cc1cccnc1	-2.5	5.2	.	.	-2.3
COc1cccc(CC(=O)NNC(=O)CN(C)S(=O)(=O)c2ccc(C)cc2)c1	17.6	27.4*	2.4	4.9	-1.8
OCC[C@H]1C[C@@H](O)[C@H](O)[C@@]2(Cc3ccccc3CCO2)O1	22.9*	3.6	-7.1	-2.4	-0.1
CN(C)c1ccc(Cc2ccc(N(C)C)cc2)cc1	-0.8	-2.9	1.0	0.6	-0.8
Cc1ccc(-n2nc3c(c2NC(=O)c2ccco2)CS(=O)C3)c(C)c1 (stereo not given)	55.3*	2.4	20.6	-3.7	-0.4
COc1ccc(NC(=O)CCSc2nnnn2C)cc1	-8.3	1.5	-6.4	-0.8	17.8*
CC(Sc1ccccn1)C(=O)Nc1ccc2c(c1)OCCO2 (stereo not given)	26.9*	-6.3	-2.8	1.9	0.7
CCN(CC)S(=O)(=O)c1ccc(N2CCOCC2)c(NC(=O)c2ccc(NC(C)=O)cc2)c1	0.1	5.7	11.8	4.4	15.2*
C[C@H]1CN([C@@H](C)CO)C(=O)c2cc(NC(=O)CCC(F)(F)F)ccc2O[C@H]1CN(C)Cc1ccc(C(F)(F)F)cc1	?	1.1	.	.	19.8*
O=C(c1ccncc1)N1CC(=O)N2[C@H](CO)[C@@H](c3ccc(-c4ccccc4F)cc3)[C@H]2C1	9.2	-0.6	.	.	-2.1
C[N+](C)(CCOc1ccccc1)Cc1ccccc1	7.6	-3.3	-4.3	-8.7	2.1
O=C(COC(=O)Cc1c(F)cccc1Cl)Nc1ccc2[nH]c(=O)[nH]c2c1	6.1	4.1	7.4	5.8	15.3*
Cc1ccc(C)c(NC(=S)N2CCC(C(=O)c3ccc(F)cc3)CC2)c1	20.9*	1.1	.	-12.5	.
COc1ccc(S(=O)(=O)N[C@H]2CC[C@H](CCNC(=O)Cc3ccccn3)O[C@@H]2CO)cc1	-1.6	1.6	.	.	1.0
O=C(c1ccncc1)N1CC2(C1)[C@H](c1ccccc1)[C@@H](CO)N2CC1CCOCC1	73.4*	0.6	.	.	4.1
COc1ccc(OCC(=O)NNC(=O)c2cccs2)cc1	.	.	-1.1	8.6	.
C[C@H]1CN([C@@H](C)CO)C(=O)c2cccc(NS(=O)(=O)c3ccc(Cl)cc3)c2O[C@H]1CN(C)C(=O)Nc1ccccc1	39.5*	-4.2	.	.	1.8
Cc1noc(C)c1NC(=O)N(C)C[C@H]1Oc2c(NC(=O)C3CC3)cccc2C(=O)N([C@H](C)CO)C[C@H]1C	24.4*	2.2	.	.	-0.1
COc1ccc(NC(=O)N(C)C[C@@H]2Oc3c(NS(C)(=O)=O)cccc3C(=O)N([C@H](C)CO)C[C@@H]2C)cc1	4.5	4.8	.	.	-5.9
SMILES	DENV2 CPE	ERp5 inh	Rtt109 HAT inh	PDI turbidity	SIRT5 inh
O=C(c1ccc[nH]1)N1O[C@@H]2C=C[C@H]1C2	61.6*	0.4	-0.1	-13.4	.
O=C(CSc1nnc(-c2ccncc2)o1)Nc1cc(F)ccc1F	44.0*	2.4	-2.3	3.7	2.1
C[C@H]1CCCCO[C@H](CN(C)C(=O)c2ccccc2)[C@@H](C)CN([C@@H](C)CO)C(=O)c2cc(NS(=O)(=O)c3cccs3)ccc2O1	4.2	7.3	.	.	3.0
CC(C)=C(NC(=O)c1ccccc1Cl)C(=O)NCCc1nc2ccccc2[nH]1	130.0*	-5.1	.	0.8	-2.2
C[C@@H]1CCCCO[C@H](CN(C)C(=O)NC2CCCCC2)[C@@H](C)CN([C@H](C)CO)C(=O)c2cc(NC(=O)CCCCCC(=O)Nc3ccccc3N)ccc2O1	112.1*	-5.6	.	.	4.4
C[C@H](CO)N1C[C@H](C)[C@H](CN(C)CC2CCCCC2)Oc2ccc(NC(=O)NC3CCCCC3)cc2C1=O	29.1*	2.4	.	.	-2.2
CCOc1ccc(-n2c(=S)sc3c(=O)n(-c4ccccc4)c(SCC(=O)O)nc32)cc1	7.4	-0.7	6.7	5.3	6.8
CCOC(=O)c1cc(-c2cc(OC)c(OC)c(OC)c2)nc2c1c(=O)[nH]c(=O)n2Cc1ccccc1	-5.1	-9.7	-14.8	-1.8	20.3*
O=[N+]([O-])c1c(NCCCO)cc(N2CCCCCC2)c2nonc12	37.4*	-0.2	-5.5	1.5	0.7
CCCN1C[C@H](C)[C@@H](OC)CN(C)C(=O)c2ccc(NC(=O)c3cccc(F)c3)cc2OC[C@@H]1C	28.7*	2.2	.	.	4.1
COc1ccc(C#Cc2ccc([C@H]3[C@@H](CO)N4CCCCN(C(=O)Nc5ccc(F)cc5)C[C@@H]34)cc2)cc1	30.0*	2.6	.	.	5.6
C[C@@H]1CN([C@H](C)CO)C(=O)Cc2cc(NC(=O)C3CC3)ccc2O[C@@H]1CN(C)Cc1ccc(C(=O)O)cc1	-7.9	12.0	.	.	-4.5
C[C@H](CO)N1C[C@H](C)[C@H](CN(C)Cc2ccc(C(=O)Nc3ccccc3N)cc2)Oc2ccc(NC(=O)Cn3cnnn3)cc2CC1=O	55.0*	5.2	.	.	.
COc1ccc(CN(C)C[C@H]2Oc3ccc(NC(=O)NC(C)C)cc3C(=O)N([C@H](C)CO)C[C@H]2C)cc1	-6.8	3.2	.	.	-4.1
CC(C)(C)OC(=O)CNC(=O)c1nc[nH]c1C(=O)NCc1ccc(CNC(=O)OC(C)(C)C)cc1	-10.7	0.9	-1.3	10.2	-2.8
C[C@H](CO)N1C[C@H](C)[C@H](CN(C)C(=O)C2CCCCC2)Oc2ncc(-c3cccc(F)c3)cc2C1=O	8.0	-0.6	.	.	-0.3
O=C(Nc1ccccc1N1CCCCC1)c1cc(S(=O)(=O)N2CCOCC2)ccc1Cl	-2.0	5.8	3.0	-13.9	-0.6

Source: PubChem (Broad Institute)
